Shown are actives, neighbours in structure and some others; about 21% of the full set was active somewhere.
AMA1 RON2 block: inhibitors of Plasmodium falciparum AMA1-RON2 interaction; Potency, µM (series often up to 58.2 µM), usual class: inhibitors; AID 720542; AlphaScreen AMA1-biotinylated RON2 peptide binding; 0.2% of 360,000 active; further: nearly all actives have a fitted effect of over 45% in size
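AMA1 (3D7) with his tag at 25 nM final met compounds first, then biotinylated RON2 peptide at 25 nM; detection used donor plus acceptor beads, 10 µg/mL apiece, read by AlphaScreen after 30 min at room temperature.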
Cycloheximide cs: affects cycloheximide protein synthesis inhibition readout, counter-screen | max response, % | AID 2314 | 12% of 300,000 active | cell reporter, cycloheximide protein synthesis inhibition counterscreen; in the data active means max response mostly above about 13%, no sharp cut-off; inactive means mostly below about 14%; further: read at 38.3 µM for the half of the compounds with a filed dose
Pf growth 48h: inhibits P. falciparum growth in the first generation, 48 h; P. falciparum luciferase growth in erythrocytes, 48 h; Potency, µM (highest dose often 28.7 µM), usual class: inhibitors; 5.9% of 310,000 active
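Luciferase-expressing parasites in RBCs, 2% Hct / 0.1% parasitemia final; RPMI 1640 + 0.5% Albumax; 37 C, 5% CO2, one generation; luminescence read-out, lower signal = inhibition.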
Pf growth 96h: inhibits malaria parasite growth, 96 h; Potency, µM (highest dose often 28.7 µM), usual class: inhibitors; P. falciparum luciferase reporter growth, 96 h; 6.9% of 320,000 active
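Luminescence readout: decreased luciferase signal marks inhibited growth of reporter-expressing P. falciparum in infected red cells (2% hematocrit, 0.05% parasitemia final), exposed to compound two generations (96 h, 37 C, 5% CO2).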
HCV inhibitor: inhibitors of hepatitis C virus infection; Huh7.5.1 HCVcc-Cre infection, luciferase reporter, 44 h; Potency, µM (top dose mostly 41.8 µM), usual class: inhibitors; 3.4% of 340,000 active; AID 651820
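Luciferase read-out (15 sec integration) after a 15 min room-temperature substrate step quantifies HCVcc-Cre infection. Cells, 1,000 per well, had compound added 4 h post-plating, then virus at ~0.5 moi, and were cultured 44 h.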
Shiga inhibitor: Shiga toxin inhibition; Vero cells, Shiga toxin protein synthesis inhibition reporter; inhibition, % at 38.7 µM; 9.2% of 290,000 active; in the data active means inhibition mostly above about 28%, no sharp cut-off; inactive means mostly below about 43%
Numbers stand for hits; . = inactive; ? = inconclusive; / = no result shown; [ ] = dose if it differs, or a comment. Unless noted, the call rests on the fitted dose curve; in most records, active means well fitted curve in the direction sought with a large enough effect; inconclusive means small, poorly fitted or top-dose-only effect, or another doubt; inactive means no such curve, though single readings can be large; an effect the other way counts as inactive or inconclusive.

SMILES	AMA1 RON2 block	Cycloheximide cs	Pf growth 48h	Pf growth 96h	HCV inhibitor	Shiga inhibitor
O=C(Cc1coc2cc(O)ccc12)NNC(=O)c1ccc(Br)s1	.[11.6 µM]	/	/	/	.	/
ClC1=CN(C2=NCCC2)CC1	.	/	/	/	/	/
O=C(Nc1ccc(F)cc1)c1ccc(NC(=O)C2CCCO2)cc1 (stereo not drawn)	.	21	.	1.9µM	.	73
Cc1ccc(Cn2nnc3c(=O)[nH]c(C(=O)NCc4ccco4)nc32)cc1	.	24.8	.	/	.	111.2
O=C(C1=C(O)C(=O)N(CCN2CCOCC2)C1c1ccccn1)c1cccs1 (stereo not drawn)	.	27.6	.	/	.	35.9
O=C(c1ccc(Nc2cccc(C(F)(F)F)c2)nc1)N1CCCC1	.	.	?	16.5µM	.	.
Cc1cccc(-n2ncc3c2CCCC3NC(=O)Cn2cccn2)c1C (stereo not drawn)	.	19	.	.	/	.
Cc1ccc(C(=O)Nc2cccc(O)c2)cc1S(=O)(=O)N1CCCCCC1	.	54.2	.	.	.	60.6
Cc1[nH]c2ccc(-c3nnc(SCC(=O)c4ccc(F)cc4)o3)cc2c1C	.	.	.	?	.	.
CCOC(=O)N1CCC(NC(=O)c2cc3sccc3n2CC)CC1	.	.	.	5.2µM	.	.
Cc1ccc2nc(N/C(=N/S(=O)(=O)c3cccs3)c3ccccc3Cl)sc2c1	.	.	.	.	.	.
CCc1nc2c(OCC(=O)C(C)(C)C)cccn2c1N(C)C(=O)COc1ccccc1	.	/	/	/	/	/
O=C(c1ccc2ccccc2c1)N1CCOCC1	.	/	.	.	.	/
CN1CCN(C(=O)COCc2cc(-c3ccc4c(c3)OCO4)on2)CC1	.	18	.	.	.	23
CC(C)CSc1nc2ccccc2[nH]1	.	45	.	.	.	94
Cc1ccc(S(=O)(=O)Cc2ccc(C(=O)NC3CCCC3)o2)cc1	.	.	.	.	.	.
COC(=O)c1ccc(-n2c(C)ccc2-c2ccccc2)cc1	.	14	?	?	.	.
O=C(NCCc1ccc(C(F)(F)F)cc1)C1CC(=O)N(c2ccc3c(c2)OCCO3)C1 (stereo not drawn)	.	/	?	.	.	/
Nc1c(C(O)(C(F)(F)F)C(F)(F)F)cc(C(O)(C(F)(F)F)C(F)(F)F)c2ccccc12	.	.	9.3µM	?	?	.
COc1cc(OC)cc(C(=O)NNC(=O)c2ccc3c(c2)OCCO3)c1	.	/	/	/	.	/
O=C1CCCN1c1ccc(S(=O)(=O)NCc2ccc(F)cc2)cc1	.	.	.	?	.	.
O=C(c1ccc(NC(=O)C(c2ccccc2)c2ccccc2)cc1)c1ccc(C(=O)O)c(C(=O)O)c1	.	.	.	?	.	.
O=C(Nc1cc(C2CC2)nn1-c1ccccc1)c1ccc(F)cc1	.	/	/	/	.	/
COc1cc(S(=O)(=O)N2CCCCC2)ccc1NC(=O)c1ccccc1Cl	.	.	9.3µM	.	.	.
O=C(CNC(=O)c1ccc(C(F)(F)F)cc1)NC1CC1	.	/	/	/	.	/
SMILES	AMA1 RON2 block	Cycloheximide cs	Pf growth 48h	Pf growth 96h	HCV inhibitor	Shiga inhibitor
Nc1cccc2c3c(oc12)CCCC3	.	9.4	.	.	.	.
Cc1cccc(C)c1NC(=O)C1CCN(S(C)(=O)=O)CC1	.	.	.	?	.	.
O=C(c1cnn(-c2ccccc2)c1)c1ccccc1O	.	70	.	.	.	75
Cc1cccc(/C(N)=N/OC(=O)N2c3ccccc3Sc3ccccc32)c1	.	.	?	6.57µM	.	.
O=S1(=O)CC(c2ccccc2)=NN=C(c2ccccc2)C1	.	/	/	/	/	/
O=C(N/N=C/c1cc(Br)ccc1O)c1ccccc1Cl	.	.	?	9.28µM	?	.
Cc1ccc(CN2CCN(Cc3ccccc3)CC2)cc1	.	.	.	.	.	.
O=C(c1ccccc1F)N1CCN(c2ccc([N+](=O)[O-])c(NCC3CCCO3)c2)CC1 (stereo not drawn)	.	.	?	.	?	.
Cc1ccc(NC(=O)/C(Cl)=C/c2ccccc2)cc1C	.	45.5	.	?	.	94.7
Cc1sc2ncn(CC(=O)NCC3COc4ccccc4O3)c(=O)c2c1S(=O)(=O)N1CCCCC1 (stereo not drawn)	.	.	.	.	.	.
CCN(c1ccc(C(=O)CN2C(=O)NC3(CCOc4ccccc43)C2=O)cc1)S(C)(=O)=O (stereo not drawn)	.	/	?	.	.	/

Screening data deposited in PubChem BioAssay by National Center for Advancing Translational Sciences (NCATS).
